Consider 27 compounds from PubChem BioAssay AID2685 (National Center for Advancing Translational Sciences (NCATS), 2010).

Screen size: about 320,000 compounds; about 2,100 (0.66%) were called active. Another 53% or so got no clear call; they are omitted. The call rests on the fitted dose curve; in most records, active means well fitted inhibition curve with a large enough effect in the signal ratio, with a control signal flat (not every such curve was filed as active); inconclusive means small, poorly fitted or top-dose-only effect, or effect the other way, or a change in a side signal; inactive means flat fitted curve, though single readings scatter; the % refers to the signal ratio. Many of the other results were omitted from the sample, so actives are more common in it than they were.
Potency means the concentration at half of the fitted maximal effect.

The test is described as follows: qHTS Assay for Lipid Storage Modulators in Drosophila S3 Cells.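 On cell number change: cells counted by Cell Tracker Red CMTPX staining in the red channel.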 On lipid storage change, negative = inhibition: on the % scale 0 is the no-effect control and ±100 the full control effect. The conditions noted are these: BODIPY lipid droplet fluorescence, 18-24 h, cells fed with added oleic acid; cell number change: measured here: cell count max response; series mostly up to 46.1 µM; lipid storage change, negative = inhibition: at the top concentration. Put shortly:
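Drosophila S3 cells loaded with oleic acid (400 uM, as added) and compounds at several concentrations; lipid droplets imaged by 488-nm laser-scanning cytometry, 500–530 nm intensity and object ratio to cell channel. Percent activity normalized to 20 uM Triacsin C.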
In the case of `CCOc1ccc(/C=C/c2nc(C#N)c(NCCCOC)o2)cc1`, the Potency is 18.4 µM (active) and the cell number change was -10.5%. For the compound `CCCCCC(=O)N1CCN(CCN=CC2=C(O)CC(c3cccs3)CC2=O)CC1` (stereo not given), the “lipid storage change, negative = inhibition” value is -4.09% (inactive) and the cell number change is 0.809%. On the same counts, the results for `COc1ccc(NC(=O)COC(=O)C2CCC2)cc1Cl` are 6.28% (inactive) and 12.2%. The like results for `CC(C)[C@H](NC(=O)NC1CCN(Cc2ccccc2)CC1)C(=O)O` were, in that order, -6.91% (inactive) and 11.2%. On the same counts, the results for `O=C(CCC(=O)N(CC(=O)NC1CCCCC1)Cc1cccs1)Nc1nccs1` are 13.5% (inactive) and -2.3%. For the compound `CCc1ccc(-n2c(C)cc(/C=N/NC(=O)OC)c2C)cc1`, the “lipid storage change, negative = inhibition” value is 7.36% (inactive) and the cell number change worked out at -6.79%. On to `CSCCNC(=O)Nc1c(-c2c(Cl)cccc2Cl)noc1C`, for which the “lipid storage change, negative = inhibition” value is 2.52% (inactive). As for `COc1ccc(/C=C2/N=C(SC3CCOC3=O)N(c3cccc(OC)c3)C2=O)cc1` (stereo not given), the “lipid storage change, negative = inhibition” value is -2.83% (inactive) and the cell number change was -7.72%. The like results for `COc1cc(/C=C/C(=O)c2ccc(NS(=O)(=O)c3ccc(C)cc3)cc2)cc(OC)c1O` were, in that order, -10.6% (inactive) and -14.2%. In the case of `COC(=O)c1cc(C(=O)N2CCc3ccccc32)cc([N+](=O)[O-])c1`, the “lipid storage change, negative = inhibition” value is 8.69% (inactive) and the cell number change is 3.51%.

`C=CCSc1nsc(NC(=O)Nc2ccc(F)cc2)n1`: the Potency was 5.17 µM (active) and the cell number change is -16.2%. With `CCOC(=O)c1ccc(-c2csc(NC(=O)CN3CCC(C)CC3)n2)cc1`, the Potency was 2.91 µM (active) and the cell number change was 3.78%.

On to `Cc1cccn2c(=O)c(/C=C(\C#N)S(=O)(=O)c3ccccc3)c(Oc3ccc(Cl)cc3)nc12`, for which the “lipid storage change, negative = inhibition” value is 2.66% (inactive) and the cell number change was -10.2%.

On to `CN(C)c1nc(NCc2ccccc2)nc(N/N=C/c2ccc(Br)cc2)n1`, for which the “lipid storage change, negative = inhibition” value is -0.957% (inactive) and the cell number change is -3.42%. `N#C/C(=C\c1ccc(O)cc1)C(=O)NCc1ccccc1`: the “lipid storage change, negative = inhibition” value was 12.1% (inactive). Consider `O=C(O)COc1c(-c2ccccc2)oc2ccccc2c1=O`, for which the Potency was 23.1 µM (active) and the cell number change came to 10.5%. For `Cc1ccc(-n2nc3c(=O)n(CC(=O)NCCCc4ccccc4)nc(C)c3c2C)cc1`, the Potency is 18.4 µM (active) and the cell number change amounted to 21%.

In the case of `CCc1ccc(NC(=O)CSc2nc(-c3ccc(C)cc3)nc3c2Cc2c(CO)cnc(C)c2O3)cc1`, the “lipid storage change, negative = inhibition” value is -8.05% (inactive) and the cell number change turned out to be -9.8%. With `COc1ccc2c(c1)C(C)=CC(C)(C)N2S(=O)(=O)c1ccc(C)cc1`, the “lipid storage change, negative = inhibition” value is 8.71% (inactive) and the cell number change came to 5.92%. Turning to `O=C(NNc1nc2c(F)cccc2s1)C1COc2ccccc2O1` (stereo not given), the compound was classed as inactive. On to `Cc1cc(C)cc(NC(=O)CSc2ncc(S(=O)(=O)c3ccccc3)c(=O)[nH]2)c1`, for which the “lipid storage change, negative = inhibition” value is 6.14% (inactive) and the cell number change is 4.62%. The like results for `Cc1ccc2c(c1)[C@@H]1CN(C)CC[C@@H]1N2S(=O)(=O)c1ccc([N+](=O)[O-])cc1` were, in that order, 3.92% (inactive) and -4.89%. `O=C(CNC(=O)c1ccco1)Nc1ccncc1`: the “lipid storage change, negative = inhibition” value was 23% (inactive). As to `Cc1ccc(N(C)S(=O)(=O)c2cccc(C(=O)NCC(c3ccco3)N3CCCC3)c2)cc1` (stereo not given), the Potency is 7.31 µM (active) and the cell number change is -25.8%.

Consider `CC1=CC(C)(C)NC(=S)N1C(C)c1ccccc1` (stereo not given), for which the “lipid storage change, negative = inhibition” value was 9.59% (inactive) and the cell number change was 20.7%. On the same counts, the results for `CCOc1ccc2nc(NCCNC(=O)CC)c(C#N)cc2c1` are 16.4% (inactive) and 0.214%. On the same counts, the results for `Cc1cc(NC(=O)c2ocnc2C)no1` are 9% (inactive) and -15.2%.
